For 16 compounds, growth results are on record in PubChem BioAssay (NCI).

About 83,000 compounds went through this panel and 20% of them were active in at least one assay; those are over-represented in the sample as a whole.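 Interpretation: 100, growth as untreated; towards 0, rising growth inhibition; 0, no net growth; 0 to -100, cell death. Compounds scoring below 10 were considered active.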 A number with no mark means an inactive call. Active and inactive are the calls of the source.

Common to all, as to assay: NCI-60 one-dose screen, 48 h (100 = growth as untreated, 0 = no growth, -100 = all killed)
Settings in all cases: 10 µM unless noted

Assay [1] has as its system HCT-15 colon.
Assay [2] concerns SNB-75 CNS.
Assay [3] concerns SNB-19 CNS.
Assay [4] concerns U251 CNS.
Assay [5] deals with PC-3 prostate.
Assay [6] has as its system SK-MEL-5 melanoma.
Assay [7] deals with UACC-62 melanoma.
Assay [8] has as its system LOX IMVI melanoma.
The subject of assay [9] is SK-MEL-28 melanoma.
In assay [10] the test system is HT29 colon.

With `COc1ccc2nc(NCCCNCCO)c3sc4ccc(F)cc4c(=O)c3c2c1`, the growth in assay [1] was -47.9% (active); in assay [2] it was 54.1%; in assay [3], 61.5%; in [4] it was -33.2% (active); in assay [5] it was 38.9%; in [6], 85%. Besides, the growth is 65.7% in [7], -97% (active) in [8] and 68.9% in assay [9].

Regarding `COc1ccc(OC)c(/C=C/C(=O)N/N=C/c2ccc(Cl)cc2)c1`, the growth in assay [10] was 6.49% (active); in assay [2] it was 44%; in assay [3], 22.6%; in assay [4], 18.4%; in assay [5], 26.2%; in [6], 30.6%. Further, the growth in assay [7] is 42.1%; in [8], 36.7%; in assay [9], 38.8%.

For the compound `Cc1ccc2sc3c(NCCCN)nc4ccccc4c3c(=O)c2c1`, the growth in [1] was -12.2% (active); in [2] it was 78.1%; in assay [3], 74.6%; in assay [4], 6.32% (active); in assay [5] it was 65.4%; in [6] it was 90.6%. For the same compound, the growth in assay [7] is 94.1%; in assay [8], -97.7% (active); in assay [9] it was 95.3%.

On to `COc1ccc(C2C(N)=NNC2c2cccc(O)c2)cc1` (stereo unspecified), for which the growth was 102% in [1]; 84.7% in assay [2]; 93.6% in assay [4]; 95.6% in [5]; 101% in [6]; 91.2% in assay [7]. For the same compound, the growth is 97.7% in [8] and 108% in [9].

On to `CCc1cccc2c1S/C(=C/c1ccc(Cl)cc1)C2=O`, for which the growth in [1] is 92.5%; in [2] it was 73.3%; in [3], 95.1%; in assay [4], 99.2%; in assay [5] it was 88.6%; in [6], 99.4%. The values for the growth in assay [8] and in [9] were 93.8% and 110%, respectively.

Regarding `CCN1C(=O)N(CC)C2Nn3c(s/c(=C4\C(=O)N(CCC(C)C)c5ccccc54)c3=O)=NC21` (stereo unspecified), the growth was 47% in assay [1]; 59.2% in assay [2]; 88.6% in [3]; 87.7% in assay [4]; 63.2% in [5]; 89.5% in [6]. Also, the values for the growth in assay [7], in [8] and in [9] were 67.1%, 91.7% and 78.6%, respectively.

Regarding `COc1cccc(-c2nc(-c3ccc(NS(=O)(=O)c4ccccc4)cc3)[nH]c2-c2ccnc(Br)c2)c1`, the growth in [1] was 3.93% (active); in assay [2], 15%; in assay [4], 35.4%; in assay [5] it was 15.1%; in assay [6], 41.7%; in assay [7] it was 14.8%. Besides, the results for the growth in assay [8] and in [9] were 4.69% (active) and 25.6%, respectively.

With `CCOC(=O)C1=C(N)Oc2c(sc3c(CC)cccc23)C1c1ccc(F)cc1` (stereo unspecified), the growth was 22.4% in assay [1]; -2.89% (active) in [2]; 35% in assay [3]; 40.6% in assay [4]; 26.1% in assay [5]; 61.1% in assay [6]. Besides, the growth in [7] is 22%; in assay [8] it was 35%; in [9] it was 53.8%.

As to `c1ccc2cc(C[n+]3ccn(CCCCCCCCCCCCn4cc[n+](Cc5ccc6ccccc6c5)c4)c3)ccc2c1`, the growth in [1] is 17.4%; in assay [2] it was -96.2% (active); in [3], -80.5% (active); in [5], -37.6% (active); in assay [6] it was -93.5% (active); in assay [7], -81.7% (active). The results for the growth in assay [8] and in assay [9] were -84.9% (active) and -72.3% (active), respectively.

With `O=C(Nc1ccc(OS(=O)(=O)c2ccc(F)cc2)cc1)c1ccc(Cl)cc1`, the growth in assay [1] is 89.9%; in assay [2], 114%; in [3], 99.4%; in [4], 100%; in [5], 91.8%; in [8] it was 98.7%. Besides, the growth in assay [9] was 107%.

`COc1ccc(-c2nc(NCCO)[nH]c(=O)c2C#N)cc1`: the growth in assay [1] was 104%; in assay [2], 91.8%; in assay [3] it was 105%; in [4], 103%; in assay [5], 91.4%; in assay [6], 107%. Also, the growth is 102% in [7], 103% in [8] and 108% in assay [9].

Consider `COc1cc(C)c(Cc2cnc(N)nc2N)cc1OC`, for which the growth is 113% in assay [1]; 104% in assay [2]; 98.9% in assay [3]; 97.7% in assay [4]; 94.3% in assay [5]; 105% in [6]. In addition, the growth in [7] was 99.5%; in [8], 94.9%; in assay [9] it was 118%.

Consider `COc1ccc(C2CC(c3ccc(Nc4nc(Nc5ccc(F)cc5)nc(Nc5ccc(Cl)cc5)n4)cc3)=NN2C(C)=O)cc1` (stereo unspecified), for which the growth in assay [1] is 93.6%; in assay [2], 85.5%; in assay [3] it was 79.3%; in [4], 86.7%; in assay [5], 85.2%; in assay [6], 92%. The growth is 90.6% in assay [7], 105% in assay [8] and 114% in assay [9].

Regarding `CCCCNC(=O)Oc1ccc(/C(=C(\C)c2ccc(Cl)cc2)c2ccc(OCCN3CCCCC3)cc2)cc1`, the growth in assay [1] was 23.8%; in [2] it was 80.3%; in [5], 63.8%; in assay [6] it was 74.2%; in assay [7], 83%; in assay [8], 79.8%. In addition, in [9], the growth is 80.1%.

Regarding `c1ccc(-c2nc3sc(-c4ccccc4)cn3n2)cc1`, the growth in assay [1] is 91.6%; in [2] it was 84.3%; in [3] it was 88.5%; in assay [4], 93.6%; in assay [5], 63%; in assay [6], 80%. Besides, the growth in assay [7] was 66.9%; in assay [8], 83.3%; in [9], 107%.

In the case of `O=C(CCCCCCSc1nc(-c2ccccc2)cc(-c2ccccc2)n1)NO`, the growth in [1] was 32.6%; in [2], 21.2%; in assay [3] it was 47.3%; in assay [4] it was 35%; in [5], 49.7%; in [6] it was 9.17% (active). The figures for the growth in assay [7], in assay [8] and in assay [9] were 12.8%, 3.67% (active) and 39.9%, respectively.
